Screening results (PubChem)
Most compounds without a hit are left out; they make up all but 6.5% or so of the library.
Spn DPM-DC inh = S. pneumoniae DPM-DC inhibitors, primary screen, biochemical, PK/LDH-coupled NADH fluorescence. purified DPM-DC. calls only at 10 µM. 0.49% of 65,000 active. AID 556, 2006;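 active = the 320 compounds with the highest percent inhibition in the single-dose primary screen, excluding strongly autofluorescent ones, cut at about 32% in these data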;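 note: kinetic rate of NADH fluorescence loss reporting ADP formed by the decarboxylase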
Spn MK inh = S. pneumoniae MK inhibitors, primary screen, biochemical, PK/LDH-coupled NADH absorbance; mevalonate kinase [Streptococcus pneumoniae D39]; purified MK, PK/LDH-coupled NADH absorbance 340 nm; inhibition, % at 10 µM; 0.48% of 65,000 active;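 active = ranked among the strongest by inhibition in the single 10 µM screen, a fixed top-ranked set picked for dose follow-up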
NADH enzymes = inhibitors of PK/LDH coupling enzymes, profiling panel, artefact control, biochemical, MLSMR library. 0.02% of 65,000 active. AID 774, 2007. coupled PK/LDH NADH assays, four targets. IC50, µM (top dose mostly 10 µM), for inactives: at the highest dose inhibition;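 active = single-dose screening hits from any of four coupled enzyme assays that gave an IC50 when retested across doses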;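 note: the DPM-DC format reads NADH fluorescence rather than 340 nm absorbance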
Autofluor 339 = intrinsic fluorescence of library compounds, ex339/em460 – biochemical, MLSMR library, data from DPM-DC assay, artefact control, profiling panel; compound autofluorescence, ex339/em460 nm, NADH buffer; stronger effect = higher value; 1 = no-compound wells, NADH background; 5.5% of 65,000 active; fluorescence fold increase at 10 µM; AID 709, 2007;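 active = at 10 µM, mean starting fluorescence two-fold or more over control wells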;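 note: signal is the first read of a kinetic run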
Abs 340nm = compound light absorbance at 340 nm, profiling panel, artefact control, biochemical, MLSMR library, data from PS, PMK, MK assays. compound absorbance at 340 nm, fold over control. fold change at 10 µM. 65,000 tested, under 10 active. AID 708, 2007;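 active = at 10 µM dose, initial 340 nm absorbance at least 2 fold that of control wells; inactive = change under 2 fold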;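 note: initial absorbance extrapolated from kinetic A340 decline of NADH oxidation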
PMK inhibit = S. pneumoniae PMK inhibitors, primary screen, biochemical, mevalonate pathway, pilot trial included; phosphomevalonate kinase (Streptococcus pneumoniae D39); inhibition, % at 10 µM; AID 539, 2006; 0.49% of 65,000 active; purified PMK, PK/LDH-coupled NADH absorbance 340 nm;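 active = top-ranked compounds by inhibition in the single 10 µM screen, taking a fixed number of the strongest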;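 note: 0% = full reaction with DMSO carrier and 100% = background rate without enzyme reaction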
Numbers without * were called inactive; i = inactive; / = no result given; + = active, no number.

SMILES | Spn DPM-DC inh | Spn MK inh | NADH enzymes | Autofluor 339 | Abs 340nm | PMK inhibit
CCN(C(=O)c1cc2cc3ccc(C)cc3nc2o1)c1ccc(OC)cc1 | i | 2 | 3% | 1.2 | 1 | 0
Cc1ccc(CNC(=O)c2cc3c(=O)n4ccccc4nc3n(CC3CCCO3)c2=N)cc1 (configuration not stated) | / | 1 | 5% | 2.4* | 1 | 8
COc1cc(C)c(C(C)C)cc1S(=O)(=O)NCCCn1ccnc1 | i | 0 | 6% | 1.1 | 1 | 12
CCOC(=O)Cn1c(=O)oc2cc(S(=O)(=O)Nc3ccc(F)cc3)ccc21 | i | 0 | 1% | 1.1 | 1.1 | 4
Cc1cccc(N=c2oc3cc(O)ccc3cc2C(N)=O)c1 | i | 6 | 8% | 3.7* | 1.1 | 0
CC1CN(c2oc(-c3ccccc3Cl)nc2C#N)CC(C)O1 (configuration not stated) | i | 6 | 8% | 1.8 | 1.1 | 2
CS(=O)(=O)N(CC(=O)N1CCN(Cc2ccccc2)CC1)C1CCCCC1 | i | 17 | 8% | 1.1 | 1.1 | 0
Nc1ccc2nc3n(c(=O)c2c1)CCC3 | / | 6 | 9% | 2.1* | 1.1 | 12
COc1ccc2[nH]c(=O)c(CN(C(=O)c3ccncc3)C(C)C)cc2c1 | i | 1 | 5% | 1.7 | 1 | 11
C=CCN1C(=O)C2(/C(=C(\O)c3ccc4c(c3)OCCO4)C(=O)C(=O)N2CCCOC)c2ccccc21 (configuration not stated) | i | 2 | 1% | 1 | 1.1 | 10
Cc1ccc(S(=O)(=O)Nc2nc3ccccc3nc2NCc2ccco2)cc1 | i | 2 | 5% | 1.6 | 1.1 | 3
COc1cccc(N2CCN(Cc3coc4c(Cl)cc(Cl)cc4c3=O)CC2)c1 | i | 12 | 6% | 1.1 | 1 | 6
O=C(Nc1nc(-c2cc3ccccc3oc2=O)cs1)c1ccco1 | / | 0 | 0% | 2.1* | 1.1 | 0
CCCCN(C)CCn1c(=S)[nH]c2ccc(N3CCOCC3)cc2c1=O | i | 8 | 11% | 2.5* | 1.1 | 11
NC(=O)c1nsc(C(=O)N(CC(=O)NCc2ccc3c(c2)OCO3)C2CCCC2)c1N | i | 8 | 9% | 2.1* | 1 | /
COc1ccc2c(c1)c1ncnc(N3CCN(Cc4ccc5c(c4)OCO5)CC3)c1n2C | i | 5 | 6% | 3.2* | 1 | 7
CC(C)(C)P(=O)(CO)c1ccccc1 (configuration not stated) | i | 11 | 4% | 1.1 | 1.1 | 0
Clc1ccc(C(c2nnnn2C2CCCC2)N2CCN(Cc3ccncc3)CC2)cc1 (configuration not stated) | i | 0 | 8% | 1.1 | 1 | 25*
CC(Sc1ccc2nnc(-c3ccc(F)cc3)n2n1)C(=O)O (configuration not stated) | i | 18 | 12% | 1.8 | 1.1 | 6
Nc1c(S(=O)(=O)c2cccs2)c2nc3ccccc3nc2n1Cc1ccc2c(c1)OCO2 | + | 2 | 14% | 2.7* | 1.1 | 6
Cc1ccc(C2NC(=O)c3ccccc3N2)s1 (configuration not stated) | / | 2 | 8% | 2.1* | 1.1 | 13
O=C(O)c1cccn2c(=O)c3ccccc3nc12 | + | 13 | 54µM* | 1.4 | 1.1 | 11
CCOc1ccc(OCC)c(NC(=O)CN2CCN(c3cccc(C)c3)C(C)C2)c1 (configuration not stated) | i | 42* | 15% | 1 | 1 | 3
CCNc1nc(SC(C)C(=O)OC)nc(N2CCOCC2)n1 (configuration not stated) | i | 8 | 3% | 1.1 | 1 | 0
c1ccc(C2Nc3ccccc3-c3nc4ccccc4n32)nc1 (configuration not stated) | / | 9 | 5% | 2.3* | 1.1 | 1
SMILES | Spn DPM-DC inh | Spn MK inh | NADH enzymes | Autofluor 339 | Abs 340nm | PMK inhibit
Cc1ccccc1OCCNC(=O)CNC(=O)c1ccccc1O | / | 4 | 7% | 3.7* | 1 | 9
CCOC(=O)N1CCC(n2c(SCC(=O)Nc3nccs3)nc3ccsc3c2=O)CC1 | i | 2 | 4% | 1.1 | 1 | 11
CC(C)Cn1cnc2c(c1=O)c1nc3ccccc3nc1n2Cc1ccc2c(c1)OCO2 | i | 12 | 12% | 1.6 | 1.1 | 0
O=C1CC(Cc2ccccc2)C(=O)N1CCCn1ccnc1 (configuration not stated) | i | i | 3% | 0.68 | 1.1 | i
C/C=C(\C)CN1CCN(c2ccccc2F)CC1 | i | 51* | 17% | 1.1 | 1.1 | 0
COc1cc(NC(=O)c2ccc(-c3ccc(Br)cc3)o2)ccc1NC(=O)C(C)C | / | 5 | 5% | 3.8* | 1.1 | 4
CCN(C(=O)COc1cc(=O)n(C)c2ccccc12)c1cccc(Cl)c1 | i | 7 | 5% | 1.1 | 1 | 8
Clc1ccc2oc(-c3ccccc3)nc2c1 | i | 5 | 2% | 1.1 | 1 | 0
CCOC(=O)CNC(=O)CSc1nnc(-c2ccccc2OC)n1CC | i | 0 | 0% | 1.2 | 1.1 | 0
Cc1ccc(S(=O)(=O)Nc2c(C)n(C)n(-c3ccccc3)c2=O)cc1C(=O)NCc1ccccn1 | i | 0 | 7% | 1.1 | 1 | 20
CC1(C)Cc2nc3sc4c(SCC(=O)NCc5ccco5)ncnc4c3cc2CO1 | i | 0 | 0% | 1.1 | 1.1 | 1
CC(C)C1O/C(=N/C(=O)Nc2ccc(Cl)c(Cl)c2)NC1=O (configuration not stated) | i | 0 | 3% | 1 | 0.99 | 9
CCOC(=O)N1CCN(c2ncnc3c2oc2nc(C)c4c(c23)CC(C)(C)OC4)CC1 | i | 5 | 3% | 1.2 | 1 | 3
CCN1C(=O)CSc2ccc(C(=O)NCCCN3CCOCC3)cc21 | i | 0 | 6% | 1.1 | 0.99 | 17
Cc1cccn2c(=O)c3cc(C(=O)NCC4CCCO4)n(C)c3nc12 (configuration not stated) | / | 7 | 9% | 5* | 1.1 | 11
Nc1nnc(CCS(=O)(=O)c2cc(Cl)ccc2Cl)s1 | i | 53* | 18% | 1.1 | 1 | 0
CC(C)C(c1nnnn1Cc1ccccc1)N1CCN(Cc2ccc3c(c2)OCO3)CC1 (configuration not stated) | i | 10 | 8% | 1.1 | 1 | 14
FC(F)(F)c1cc(-c2ccco2)nc(-n2nnc3ccccc32)n1 | + | 5 | 11% | 2.4* | 1 | 11
COc1ccccc1C1C=C(c2ccc(Cl)cc2)Nc2nc(NS(C)(=O)=O)nn21 (configuration not stated) | / | 5 | 7% | 4* | 1.1 | 9
c1ccc(-c2nc(-c3ccco3)cs2)nc1 | / | 9 | 13% | 2.1* | 1.1 | 17
